Data published in PubChem BioAssay AID488862 (Broad Institute, 2010).
The whole screen tested about 340,000 compounds, of which about 1,200 (0.35%) were called active. The full list was thinned out, with actives kept by preference. A number with no mark means an inactive call. Cut-off read from the data, not from the text of the source: active = inhibition above about 52%; inactive = the rest.

test: inhibition of PrP 5' UTR reporter expression (AID 488862); conditions: cell-based PrP 5' UTR mRNA reporter, plate reader; stronger effect = higher value; concentration not given here; note: 0 = median of the neutral control wells

Structure (SMILES) | inhibition
Cn1c(CC(=O)NNC(=O)c2ccccc2F)nc2ccccc21 | -14.3%
Cc1cc(NC(=O)/C=C/C(=O)N(c2ccccc2C)C(C(=O)NC2CCCC2)c2ccc(F)cc2)no1 (stereo unspecified) | -18%
CC(=O)Nc1ccc(C(=O)OCC(=O)Nc2ccc([N+](=O)[O-])cc2C(F)(F)F)cc1 | -18.6%
Nc1ccc(OCC(O)C[n+]2ccc(CCS(=O)(=O)[O-])cc2)cc1 (stereo unspecified) | 78.9% (active)
O=C(Nc1ccc2c(c1)OCCO2)c1ccoc1 | -45.1%
Cc1ccc(C(=O)Nc2nc3ccc(Cl)cc3s2)o1 | -73.3%
COc1ccc(C(C)=O)cc1CSc1nc2nc(C)cc(C)n2n1 | 3.27%
COc1ccc(OC)c(Cc2nnc(CCC(=O)NC3CCCC3)o2)c1 | 0.259%
CCCC(=O)n1nc(NCc2ccc(OC)cc2)nc1NCc1ccc(OC)cc1 | -14.7%
Nc1nc(SCC(=O)NCCN2CCOCC2)nc2sc3c(c12)CCC3 | -29.6%
O=C1[C@@H](c2ccccc2)[C@@H](c2ccccc2)N1c1cccnc1 | 59.7% (active)
CC(C)(C)c1nc2ccccc2c(=O)n1N1C(=O)c2ccccc2C1=O | -7.16%
COc1ccc(OCC(=O)N2CCN(C(=O)c3cccs3)CC2)cc1 | -6.1%
O=C(NCc1ccccc1CN1CCCC1)c1cccc(S(=O)(=O)Nc2ccc(F)cc2)c1 | -16.1%
CS(=O)(=O)N(CC(=O)N1CCOCC1)c1ccc2c3c(cccc13)CC2 | -19.4%
COc1cccc2c1OCC(C(=O)NCc1ccc(Cl)cc1Cl)=C2 | -13%
CCn1c(=O)c(=O)[nH]c2c(=O)oc3ccc(S(=O)(=O)Nc4ccc(OC)cc4)cc3c21 | 69% (active)
COc1ccc(NC(=O)CN(C)C(=O)c2ccc(NC3CC3)c([N+](=O)[O-])c2)cc1 | -13.7%
CCOc1cc(NC(=O)CCl)c(OCC)cc1NC(C)=O | -34.2%
CNC(=S)N1CCN(c2ccccn2)CC1 | 2.28%
Cc1ccc(-c2cccc([C@H]3[C@@H]4C=CC[C@@H](C)[C@@H]4C(=O)N3Cc3ccccc3)c2)cc1 | 61.8% (active)
CCN1CCN(c2nc(Nc3cc(OC)ccc3OC)nc(Nc3cc(OC)ccc3OC)n2)CC1 | -23.7%
CCN(CCn1cccn1)C(=O)CC1C(=O)NCCN1Cc1cccc(OC)c1OC (stereo unspecified) | -9.29%
CC(=NCc1ccc2c(c1)OCO2)C1=C(O)c2ccccc2C1=O | 1.49%
c1c2c(cc3sc(N4CCCCC4)nc13)OCCO2 | 76.1% (active)
Cc1ccc(OCCOCCOc2ccc(Br)cc2/C=N\NC(=O)c2ccncc2)cc1 | -18.1%
